From PubChem BioAssay (NCATS) come the findings set out here.

Molecules are shown by their SMILES. Inconclusive results are not listed. Active and inactive are the calls of the source. Unless noted, the call rests on the fitted dose curve; in most records, active means well fitted curve in the direction sought with a large enough effect; inconclusive means small, poorly fitted or top-dose-only effect, or another doubt; inactive means no such curve, though single readings can be large; an effect the other way counts as inactive or inconclusive.

Experiment [1] is described as follows: Confirmation and Secondary Assay for Modulators of Hemoglobin Beta Chain Splicing at IVS2 654 locus (AID 910).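 Further: HeLa cells stably carrying EGFP split by mutant beta-globin IVS2-654 intron.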 Summed up:
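HeLa cells stably expressing EGFP interrupted by β-globin IVS2-654 intron, seeded overnight in Opti-MEM/2% FCS, then treated 2 days at 37 °C. Restored splicing read as total peak GFP intensity per well by laser scanning cytometry (488 nm excitation, 500–520 nm emission); 500 nM antisense PNA as control.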

The nature of experiment [2]: Confirmation and Secondary Assay for Modulators of Hemoglobin Beta Chain Splicing at IVS2 705 locus (AID 930).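 Further: HeLa cells stably expressing the EGFP-705 splicing reporter; GFP fluorescence per well restored by corrected splicing of the IVS2-705 intron in EGFP.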 Summed up:
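HeLa cells stably carrying EGFP interrupted by mutant beta-globin intron 2 (IVS2-705) treated 2 days at 37C with compound; 500 nM antisense PNA as control. Correct splicing read as total peak GFP intensity per well by laser-scanning cytometry.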

The subject of a further experiment is CP315. Put plainly: qHTS profiling for inhibitors of Plasmodium falciparum proliferation (AID 504749). Further: nearly all actives have a fitted effect of over 60% in size. Conditions: P. falciparum in erythrocytes, SYBR Green DNA, 72 h; series mostly up to 28.7 µM. A digest of the protocol: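 SYBR Green fluorescence (ex 485 nm, em 535 nm) reports parasite DNA after 72 h compound exposure of infected red cells at 0.3% parasitemia, 2.5% hematocrit; signal normalized to 0.29 uM artemisinin and vehicle wells.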
(Quantitative high-throughput screening tests each substance at several concentrations.)

For experiment [3], the target named is Guanine nucleotide-binding protein G(i) subunit alpha-1 (Homo sapiens) (UniProt P63096). Briefly: qHTS Assay for Inhibitors of RGS12 GoLoco Motif Activity (Green Fluorophore) (AID 879).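 Further: negative values mean loss of peptide binding seen as reduced polarization.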 A digest of the protocol: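 A drop in FITC polarization marked displacement of the FITC-tagged RGS12 GoLoco peptide (10 nM) from Gαi1 (50 nM). Compounds were incubated 10 min at room temperature in Tris pH 7.5 buffer containing 150 mM NaCl, 0.1 mM GDP and 0.05% NP40; unlabeled peptide titration served as control.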
Chain of Guanine nucleotide-binding protein G(i) subunit alpha-1 (Homo sapiens) (P63096 whole entry, looked up): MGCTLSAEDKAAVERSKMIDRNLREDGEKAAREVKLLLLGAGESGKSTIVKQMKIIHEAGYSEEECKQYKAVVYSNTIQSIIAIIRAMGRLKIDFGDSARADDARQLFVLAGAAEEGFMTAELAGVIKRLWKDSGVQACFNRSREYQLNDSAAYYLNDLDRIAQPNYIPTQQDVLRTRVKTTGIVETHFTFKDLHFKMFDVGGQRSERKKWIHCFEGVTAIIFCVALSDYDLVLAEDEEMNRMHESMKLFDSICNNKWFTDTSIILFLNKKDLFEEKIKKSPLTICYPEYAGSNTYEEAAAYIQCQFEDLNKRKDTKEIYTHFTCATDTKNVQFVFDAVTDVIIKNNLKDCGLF

For experiment [4], the target named is Muscarinic acetylcholine receptor M1 (Rattus norvegicus) (UniProt P08482). Put plainly: qHTS Assay for Antagonists of Acetylcholine Muscarinic M1 Receptor: Kinetic Measurement of Intracellular Calcium Response (AID 943). Further: nearly all actives have a fitted effect of over 75% in size. Summed up: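 Read-out: peak over basal Fluo-4 fluorescence, kinetic at 1 Hz for 4 min after EC80 carbachol (100 nM final). Rat M1-CHO cells, dye loaded 1 h at 37C, compound added 10 min before agonist.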
Chain of Muscarinic acetylcholine receptor M1 (Rattus norvegicus) (P08482 whole entry, looked up): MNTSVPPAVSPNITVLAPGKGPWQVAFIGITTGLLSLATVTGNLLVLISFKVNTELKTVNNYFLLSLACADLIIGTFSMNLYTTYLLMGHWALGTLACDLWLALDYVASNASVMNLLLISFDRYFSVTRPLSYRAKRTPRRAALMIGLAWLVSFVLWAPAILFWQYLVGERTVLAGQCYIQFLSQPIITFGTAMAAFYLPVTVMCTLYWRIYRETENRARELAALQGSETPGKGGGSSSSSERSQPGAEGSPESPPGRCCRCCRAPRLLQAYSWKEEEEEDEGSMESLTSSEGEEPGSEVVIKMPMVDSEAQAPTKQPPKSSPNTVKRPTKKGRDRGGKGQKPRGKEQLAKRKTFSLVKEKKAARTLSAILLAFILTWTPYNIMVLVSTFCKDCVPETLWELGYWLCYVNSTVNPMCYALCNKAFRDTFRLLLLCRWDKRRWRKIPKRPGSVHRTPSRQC

For experiment [5] the target is unchanged. Briefly: qHTS Assay for Antagonists of Acetylcholine Muscarinic M1 Receptor: Measurement of IP-One Response (AID 944). Further: nearly all actives have a fitted effect of over 75% in size. Summed up: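 Read-out: HTRF competition between d2-IP1 and Eu-cryptate anti-IP1 antibody, emission 620 and 665 nm. Stimulus was carbachol, EC80 (200 nM), for 30 min in M1-CHO cells (rat receptor), after 10 min compound pre-treatment.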

Experiment [6] has as its target Pyruvate kinase (Leishmania mexicana) (UniProt Q27686). Put plainly: qHTS Validation Assay for Inhibitors of Leishmania Mexicana Pyruvate Kinase (AID 945). Summed up:
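Eight-point qHTS titrations in triplicate, data normalized to DMSO neutral control. Reaction: 0.2 nM LmPYK E451W mutant, 0.5 mM PEP, 0.1 mM ADP, 7 mM MgCl2, pH 7.2, one hour at room temperature; luminescent ATP detection.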

In experiment [7] the target is Pyruvate kinase PKM (Homo sapiens) (UniProt P14618). Put plainly: qHTS Assay for Activators of Human Muscle Pyruvate Kinase (AID 954; active means well fitted curve in the direction sought with a large enough effect, not every such curve was filed as active). Summed up:
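Compound pinned into substrate mix (0.5 mM PEP, 0.1 mM ADP), then 0.1 nM PKM2 added; 1 h, RT. Stop/detection luciferase reagent added, luminescence read. Normalized to no-inhibition and no-enzyme or reference-inhibitor controls.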

The target of experiment [8] is Alpha-galactosidase A (Homo sapiens) (UniProt P06280). Put plainly: Counterscreen for Glucocerebrosidase Inhibitors: qHTS Assay for Human alpha-Galactosidase at pH 4.5 (AID 992). Summed up:
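Steps: enzyme (2 nM final), then compound across 0.7 nM to 77 uM, then 80 uM fluorogenic galactopyranoside substrate; incubate 20 min at room temperature; quench at pH 10; measure fluorescence at 365/440 nm.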
For orientation: Counterscreens check selectivity or assay interference.

Experiment [9] concerns the target alpha-glucosidase (Oryza sativa, rice) (UniProt Q653V4). Briefly: Counterscreen for Glucocerebrosidase Inhibitors: qHTS Assay for Rice alpha-Glucosidase at pH 5.0 (AID 997). A digest of the protocol:
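Endpoint fluorogenic assay at pH 5.0: compounds (0.7 nM to 77 uM) titrated against 4 nM rice enzyme and 400 uM 4-MU-alpha-glucoside for 20 min at room temperature; NaOH/glycine stop, read ex 365/em 440 nm, Hill-fitted AC50.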

Chain of Pyruvate kinase (Leishmania mexicana) (Q27686 2-499 E452W): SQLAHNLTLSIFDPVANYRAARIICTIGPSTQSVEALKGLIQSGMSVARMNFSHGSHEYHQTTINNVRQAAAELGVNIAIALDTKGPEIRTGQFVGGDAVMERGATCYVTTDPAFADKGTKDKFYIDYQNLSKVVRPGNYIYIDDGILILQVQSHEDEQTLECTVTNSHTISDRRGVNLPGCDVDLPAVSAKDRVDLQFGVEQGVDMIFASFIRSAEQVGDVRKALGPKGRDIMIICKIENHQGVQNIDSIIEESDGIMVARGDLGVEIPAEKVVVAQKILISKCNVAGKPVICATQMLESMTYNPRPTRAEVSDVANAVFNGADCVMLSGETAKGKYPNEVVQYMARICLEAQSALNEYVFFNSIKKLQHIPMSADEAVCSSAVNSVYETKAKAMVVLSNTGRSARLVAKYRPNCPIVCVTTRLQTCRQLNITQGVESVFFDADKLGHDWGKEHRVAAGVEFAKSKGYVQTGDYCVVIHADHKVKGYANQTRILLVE
Chain of Alpha-galactosidase A (Homo sapiens) (P06280 whole entry, looked up): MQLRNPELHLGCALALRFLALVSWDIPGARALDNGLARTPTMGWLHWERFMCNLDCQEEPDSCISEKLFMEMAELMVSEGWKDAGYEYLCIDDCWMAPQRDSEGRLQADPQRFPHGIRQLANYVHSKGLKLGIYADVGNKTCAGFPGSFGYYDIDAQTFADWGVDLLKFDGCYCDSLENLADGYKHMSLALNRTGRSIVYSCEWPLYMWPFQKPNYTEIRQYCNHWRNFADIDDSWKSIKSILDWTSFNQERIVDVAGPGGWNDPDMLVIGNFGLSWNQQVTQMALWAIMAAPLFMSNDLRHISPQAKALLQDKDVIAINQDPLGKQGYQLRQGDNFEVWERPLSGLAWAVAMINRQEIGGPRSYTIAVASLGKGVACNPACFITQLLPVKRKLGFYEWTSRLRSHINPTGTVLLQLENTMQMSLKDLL
Chain of Pyruvate kinase PKM (Homo sapiens) (P14618 whole entry, looked up): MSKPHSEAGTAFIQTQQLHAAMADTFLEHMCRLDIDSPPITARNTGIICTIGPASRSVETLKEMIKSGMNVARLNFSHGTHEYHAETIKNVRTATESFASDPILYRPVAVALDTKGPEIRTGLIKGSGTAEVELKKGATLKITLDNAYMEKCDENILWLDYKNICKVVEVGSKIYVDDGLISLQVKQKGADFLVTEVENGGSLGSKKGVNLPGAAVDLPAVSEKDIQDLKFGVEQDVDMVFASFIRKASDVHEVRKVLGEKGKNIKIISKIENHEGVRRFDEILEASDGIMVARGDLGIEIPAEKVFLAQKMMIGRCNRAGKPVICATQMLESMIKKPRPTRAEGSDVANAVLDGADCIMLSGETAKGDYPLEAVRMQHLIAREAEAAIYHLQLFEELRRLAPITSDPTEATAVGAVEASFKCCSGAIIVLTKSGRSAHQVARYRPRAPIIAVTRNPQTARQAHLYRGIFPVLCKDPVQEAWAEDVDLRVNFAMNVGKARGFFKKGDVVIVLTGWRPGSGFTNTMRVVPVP

As for `CN(C)c1ccc(-c2nc(Nc3ccncc3)c3ccccc3n2)cc1`, the compound was called inactive in [1] and in experiment [2].
For `CC1(C)S[C@@H]2[C@H](NC(=O)Cc3ccccc3)C(=O)N2[C@@H]1C(=O)O`, the Potency entry in the experiment on CP315 was “inactive”.
As to `C[C@H](Oc1ccc(Oc2cnc3ccc(Cl)cc3n2)cc1)C(=O)O`, the compound was called inactive in experiment [3], in experiment [6], in experiment [7] and in experiment [8]. Besides, the Potency entry in [4], in [5] and in [9] was “inactive” each time.
`C[C@H](CCC(=O)O)[C@H]1CC[C@@H]2[C@H]3[C@@H](C[C@@H](O)[C@]21C)[C@]1(C)CC[C@H](O)C[C@@H]1C[C@@H]3O`: the Potency result in the experiment on CP315 is “inactive”.
